Experimental findings from ChEMBL document CHEMBL3988442, “University of Dundee, Small-Polar-MMV Screening Library” (2021) are described below.

Out of some 48,000 compounds screened, about 13,000 (27%) showed an effect of 50% or more. The list shows a part of the results.

This assay relates to Wolbachia pipientis. In words: Anti-Wolbachia Cell-Based Screen. Type of assay: functional. The note with it: 5 µM. Further details: scale not given: in the data most compounds retested in dose-response had high values.
With `COCC(=O)N1CCOCC2(CCN(Cc3cccs3)C2)C1.O=C(O)C(F)(F)F` (stereo not given), the “Percent Effect” value is recorded as 92.34%.
For `O=C(NCCO)NCC(c1ccccc1)N1CCc2sccc2C1` (stereo not given) the value was 12.78%.
As for `COC(=O)Nc1ccc(CNc2cncc(-n3cccn3)n2)cc1`, the figure is 97.69%.
As for `CCc1c(NCc2ccc(F)cc2)cnn1CC(C)C`, the figure is 0.9512%.
Turning to `CC(=O)N1CCCN(Cc2csc(C)n2)c2ccccc21`, the “Percent Effect” value is recorded as 0.8232%.
For `Clc1cccc2c3c([nH]c12)CCN(Cc1cc2n(n1)CCNC2)C3` the value was -8.419%; for `COC(=O)c1sccc1S(=O)(=O)N1CCc2c(ncnc2N(C)C)C1`, -35.5%.
As for `Cc1nc(C)c(C(=O)N2CCc3nnc(C4CCCCN4C)n3CC2)s1` (stereo not given), the figure is 78.92%.
As for `Cc1ccsc1C(=O)N1CCC2(CC(N(C)c3ccncn3)C2)C1` (stereo not given), the figure is 125%.
For the compound `CC(=O)NCCNC(=O)c1cnc(-c2ccccc2)nc1`, the “Percent Effect” value was -5.417%.
For `Cc1ccc(OC2(C(=O)O)CCN(C(=O)c3cccc(F)c3)CC2)cn1` the value was 1.243%; for `O=C(c1cnn(-c2ccccc2)c1)N1CCN(c2cnccn2)CC1`, -7.881%; for `CCC(CO)N(Cc1ccccn1)C(=O)c1ccc(=O)[nH]c1` (stereo not given), 7.999%.
For `CN(C)c1cc2c(nn1)CCN(C(=O)c1ccc(-n3cccn3)nc1)C2` the value was 103.2%.
Consider `COc1ccc(-c2nc(CN3CCCC(OC)C3)c(C)o2)c(F)c1` (stereo not given), for which the “Percent Effect” value is 6.893%.
As for `CN1C(=O)CO[C@H](c2ccc(NC(=O)c3cccnc3)cc2)[C@H]1CO`, the figure is -10.51%; as for `CN(Cc1ccco1)C1CCC12CCN(C(=O)C1CCOCC1)CC2.O=C(O)C(F)(F)F` (stereo not given), -16.55%.
As for `CC(C)(CC(=O)N(CC(N)=O)C1CCCC1)c1ccccc1`, the figure is -10.15%; as for `O=C1CC(c2ccc(C(=O)O)cc2)c2ncn(-c3ccc(Cl)cc3)c2N1` (stereo not given), -3.148%.
For `Cc1c[nH]c(C(=O)N2CCC(c3nnc(CN(C)CCO)n3C)CC2)c1` the value was -9.354%.
With `CN1CCC(N(C)C(=O)CCc2ccc(F)c(F)c2)C1=O` (stereo not given), the “Percent Effect” value amounted to 2.381%.
Regarding `O=S(=O)(c1ccc(Cl)cc1)N1CCC(OCc2ccccn2)C1` (stereo not given), the “Percent Effect” value was -17.23%.
As for `C/C=C(/C)C(=O)NS(=O)(=O)c1ccc(C(F)(F)F)cc1`, the “Percent Effect” value is on record as -1.888%.
As for `CCCN1CCC(c2nc3ccc(-c4ccccc4)cn3n2)CC1.O=C(O)C(F)(F)F`, the figure is 132.6%; as for `O=C(c1ccc(Cl)cc1)N1CCC(N2CCOC2=O)CC1`, 107.7%; as for `CCOC(=O)CC1CCCCN1C(=O)c1cc(C)oc1C` (stereo not given), 1.644%.
On to `CCOc1cccc(C(=O)N2CCN(c3nccc(OC)n3)CC2)c1`, for which the “Percent Effect” value is listed as -0.7298%.
As for `O=c1[nH]ccc2cc(-c3cc(O)cc(CCC4CCCCN4)c3)ccc12` (stereo not given), the figure is -30.56%.
For `CC(NC(=O)NC1CCN(CC2CCCC2)CC1)c1nccs1` (stereo not given) the value was -2.566%; for `COc1ccc(C2CCCN2S(=O)(=O)N(C)CC(C)C)cc1` (stereo not given), -5.01%.
Consider `CCNC(=O)NCc1nn(CCN2CCCC2)c(=O)c2ccccc12`, for which the “Percent Effect” value amounted to 106.7%.
For `CCN1c2ccc(-c3cncn3CCCn3ccnc3C)cc2CC1C.Cl` (stereo not given) the value was 77.37%; for `CCOCc1ccc(CNc2nc(OC)ncc2Cl)cc1`, -6.174%.
For `Cc1nn(C)c(C)c1C1CCCN1Cc1nc2ccccc2o1` (stereo not given) the value was 33.14%; for `O=C(C1=CCCC1)N1CCC[C@]2(C[C@@H](Oc3ncccc3F)CO2)C1.O=C(O)C(F)(F)F`, -5.101%; for `CN(C)S(=O)(=O)N1CC[C@H]2OCC[C@@]2(COc2cccnc2)C1.O=C(O)C(F)(F)F`, 7.883%.
For the compound `Cc1ccc(NC(=O)N(C)C)c(C(=O)OCC(=O)NC(C)C(C)C)c1` (stereo not given), the “Percent Effect” value was found to be -0.8117%.
As for `Cc1cccc(C(=O)N2CCc3c(CN(C)C)nn(C)c3C2)n1`, the figure is 94.16%; as for `CCS(=O)(=O)N1CCc2ccc(NC(=O)Nc3cccc(SC)c3)cc21`, 9.677%.
As for `COCCn1cc(C(=O)N2CCCC2c2cccc(F)c2)ccc1=O` (stereo not given), the figure is 1.276%; as for `CC(C(=O)NCC(C)(C)c1ccc(Br)cc1)n1cncn1` (stereo not given), 77.11%.
For `OCC1CN(Cc2nc(C(F)(F)F)cs2)c2ccccc2O1` (stereo not given) the value was 3.254%; for `Nc1nccc(NCc2cc3n(n2)CCCN(C2CCCCC2)C3)n1`, 13.65%; for `Cc1cc(C(=O)N2CCC(O)(Cn3ccc4ccncc43)CC2)on1`, 111.8%.
For `Cn1cc(NC(=O)c2cc[nH]n2)cc(Cl)c1=O`, the “Percent Effect” value is -6.664%.
For `COc1ccc2c(c1)C(C(=O)N(C)CCCc1cnn(C)c1)CC(=O)N2` (stereo not given) the value was -51.57%; for `CCN(Cc1cccc(F)c1)Cc1nc2c(cnn2C)c(=O)[nH]1`, 117.6%; for `O=C(NCc1csc(Br)c1)c1cnccn1`, 122.2%.
Regarding `CCc1ccccc1C(=O)N1CCN(S(C)(=O)=O)[C@@H](C)C1`, the “Percent Effect” value is on record as 7.255%.
For `CCCN1CCC(CC(=O)NCc2cc(O)ncn2)CC1` the value was -6.133%.
Regarding `Cc1nc2ncc3c(=O)n(C)ccc3n2n1`, the “Percent Effect” value is recorded as 126.9%.
For `Cc1ccccc1CN(Cc1ccncc1)CC(C)C` the value was -4.812%; for `CN(CC(C)(C)O)C(=O)Nc1ccc(F)c(-n2cccc2)c1`, 2.422%.
For `CN(Cc1cccc(F)c1)C(=O)CS(=O)(=O)Cc1c(Cl)cccc1Cl` the value was -4.804%; for `O=C(O)C(F)(F)F.O=C1COC2(COCCN(Cc3ccsc3)C2)CN1c1ccc(F)cc1` (stereo not given), 3.467%.
